MCF10A rerep: induces DNA re-replication in MCF 10a normal breast cells; MCF 10A DNA re-replication, Hoechst nuclear intensity, 48 h; AID 624296; 350,000 tested, 2.9% active; Potency, µM (doses to about 46.1 µM), for the others: at the top dose activity, positive = re-replication, actives largely listed as activators; further: % of control where 0% means no effect; nearly all actives have a fitted effect of over 50% in size
KB-V1 MDR tox: kills drug-selected multidrug resistant KB-V1 cells | KB-V1 MDR cells viability, CellTiter-Glo, 72 h | Potency, µM (titrated, usually from 46.1 µM), usual class: cytotoxic | 400,000 tested, 3.4% active | AID 1347076; further: on the % scale 0 is the no-effect control and ±100 the full control effect; nearly all actives have a fitted effect of over 60% in size
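Cells of the MDR subline KB-V1 are plated, dosed with compound at multiple concentrations, and incubated 72 h at 37 degrees C; CellTiter-Glo is then added and luminescence read after 10 min.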
SW480 rerep: DNA re-replication induction in SW480 cells; SW480 DNA re-replication, Hoechst DNA content imaging, 48 h; 340,000 tested, 1.8% active; Potency, µM (doses to about 46.1 µM), for inactives: top-dose re-replication activation, most hits filed as activators; further: % of control where 0% means no effect; nearly all actives have a fitted effect of over 55% in size
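Quantitative HTS format with DMSO vehicle controls; 48 hr drug incubation at 37 C, then 40 min Hoechst staining and scanning imager measurement at 405 nm excitation.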
HT1080 IDH1KD tx: HT-1080 IDH1 knockdown cell toxicity (counter line); 360,000 tested, 2% active; HT-1080 IDH1 knockdown viability, ATP luminescence, 48 h; Potency, µM (titrated, usually from 46.1 µM), inactives show at the top dose activity, negative = toxicity, actives largely listed as cytotoxic; AID 686971;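 further: 0% = DMSO wells and -100% = cell-free medium wells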
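Viability of IDH1-knockdown HT-1080 fibrosarcoma cells was assessed by CellTiter-Glo after 48 h at 37 °C with titrated compound; concentration-effect curves were classified by fit quality and response size.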
KB-3-1 tox: kills parental KB-3-1 adenocarcinoma cells; 400,000 tested, 1.4% active; KB-3-1 viability, CellTiter-Glo ATP luminescence, 72 h; Potency, µM (top dose mostly 46.1 µM), most hits filed as cytotoxic; AID 1347075; further: on the % scale 0 is the no-effect control and ±100 the full control effect; nearly all actives have a fitted effect of over 60% in size
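Luminescent ATP read-out (CellTiter-Glo) measures survival of drug-naive KB-3-1 cells after 72 h compound exposure at 37 °C. Titration series was screened from lowest to highest concentration, with DMSO vehicle plates as background controls.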
HT1080NT lethal: kills 2HG-producing HT-1080-NT fibrosarcoma cells; HT-1080-NT fibrosarcoma viability, CellTiter-Glo ATP luminescence, 48 h; Potency, µM (highest dose often 46.1 µM), without a hit: at the highest dose activity, negative = less viability, actives largely listed as cytotoxic; 360,000 tested, 1.6% active;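 further: NT is the 2HG producing partner of a matched IDH1 knockdown line; 0% = DMSO-treated cells and -100% = media-only wells without cells; nearly all actives have a fitted effect of over 55% in size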
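Read-out is CellTiter-Glo luminescence after 10 minutes at room temperature, following 48 hours' compound treatment of HT-1080-NT cells (750 cells/well, RPMI, 5% FBS, 37 degrees C).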
Starred values were filed as active, the others as inactive; i = inactive; ? = inconclusive; . = not tested or not shown. In the library only some 8% were active in any assay of this set; here they are far more common. The call rests on the fitted dose curve; in most records, active means well fitted curve in the direction sought with a large enough effect; inconclusive means small, poorly fitted or top-dose-only effect, or another doubt; inactive means no such curve, though single readings can be large; an effect the other way counts as inactive or inconclusive. Potency means the concentration at half of the fitted maximal effect.

SMILES	MCF10A rerep	KB-V1 MDR tox	SW480 rerep	HT1080 IDH1KD tx	KB-3-1 tox	HT1080NT lethal
Cc1cccc(N2CCN(S(=O)(=O)c3ccc(-c4ccc(=O)[nH]n4)o3)CC2)c1C	20.6µM*	i	?	-25.8%	i	?
N#Cc1c(-c2ccccc2)c(-c2ccccc2)nn(CC(=O)NNC(=O)Nc2ccc(Cl)cc2)c1=O	?	i	?	5.8µM*	18.4µM*	6.51µM*
COc1ccc(Cn2c(C(=O)O)c(CNCC(C)c3ccccc3)c3ccc(OC)cc32)cc1 (stereo not drawn)	.	i	.	.	?	.
O=C(c1cccc(S(=O)(=O)N2CCCCC2)c1)N1CCCCC1	8.2%	14.6µM*	-2.5%	5.5%	i	5.0%
O=C1C=C(c2ccc3cc[nH]c3c2)C[C@@H](c2ccc3c(c2)OCO3)C1	20.6µM*	i	?	-79.8%	i	18.4µM*
Cc1ccc2c(c1)N(CC(=O)NC1CCC(C)CC1)C(=O)CO2 (stereo not drawn)	3.2%	i	-4.6%	0.9%	i	4.1%
C[N+]1(CC(=O)c2ccc(I)cc2)CCOCC1	.	i	.	.	i	.
CCN(CC)C(=O)c1cc(-c2ccc(Cl)cc2)on1	.	i	.	.	i	.
COC(=O)C1=C(C)NC2=C(C(=O)CCC2)C1c1cn(Cc2ccc(Cl)cc2Cl)nc1-c1ccccc1 (stereo not drawn)	?	?	?	?	?	-27.1%
CCCS(=O)(=O)c1c(S(=O)(=O)CCC)c2c(C)cccn2c1C(=O)OC	20.6µM*	?	?	15.8%	i	2.6%
Cc1cc(Cl)n2c(nc3ccccc32)c1C#N	?	?	20.6µM*	7.31µM*	i	9.2µM*
COC(=O)c1ccc(Cl)cc1NC(=O)N(C)CCc1c(C)nn(C)c1C	.	i	.	.	i	.
CCCCCCn1c(CN2CCN(Cc3ccccc3)CC2)nc2c1c(=O)n(C)c(=O)n2C	?	18.4µM*	-11.2%	0.4%	?	0.1%
O=C(Nc1ccccc1)OCc1cc(-c2ccccc2Cl)on1	25.9µM*	i	-5.0%	-14.2%	i	-21.4%
COc1ccc(-c2sc3cc4c(cc3c2C#CCO)OCO4)cc1	?	i	?	-28.6%	?	-19.0%
CCN(CC)CCNCC1C(=O)O[C@@H]2C[C@@]3(C)CCC[C@H](C)C3=C[C@H]12 (stereo partly drawn)	?	?	13.8%	16.4µM*	?	?
Cc1noc(NS(=O)(=O)c2ccc(NC(=O)c3ccc(Br)cc3)cc2)c1C	.	?	.	.	i	.
N=c1sccn1CC(=O)N1N=C(c2ccc(Cl)cc2)CC1c1ccco1 (stereo not drawn)	-8.4%	?	4.0%	?	i	32.6µM*
COc1cccc(/C(O)=C2\C(=O)C(=O)N(c3ccccn3)C2c2cccc(OC)c2OC)c1 (stereo not drawn)	11.3%	23.1µM*	-13.0%	1.3%	i	1.0%
CN1CCCc2ccccc21	.	i	.	.	i	.
O=C(NCC(c1ccco1)N1CCc2ccccc21)c1ccccc1F (stereo not drawn)	9.2%	?	0.9%	2.7%	i	1.8%
Cc1ccc(NS(=O)(=O)c2cccc(C(=O)NNC(=O)NC3CCCCC3)c2)c(C)c1	9.2%	i	14.4%	-3.3%	i	-8.4%
O=[N+]([O-])c1cccc(COc2ccccc2CO)c1	.	i	.	11.0%	i	6.8%
COc1cccc(-c2nc(SCC(=O)Nc3ccc4c(c3)OCCO4)c(-c3ccc(C)cc3)[nH]2)c1	.	?	.	.	20.6µM*	.
COc1ccc2c(c1)cc1c(=O)n(CC(=O)NCCc3ccccc3)nc(C)n12	.	i	.	.	i	.
SMILES	MCF10A rerep	KB-V1 MDR tox	SW480 rerep	HT1080 IDH1KD tx	KB-3-1 tox	HT1080NT lethal
CCCN1C(=O)/C(=N\OCC(=O)NC23CC4CC(CC(C4)C2)C3)c2ccccc21	29.8%	16.4µM*	3.6%	-0.7%	i	-5.1%
CN(C)c1ccc(-c2csc(C(C)(O)c3cccc(F)c3)n2)cc1 (stereo not drawn)	.	?	.	?	i	25.9µM*
O=C(c1cnc(N2CCCCC2)c2ccccc12)N1CCN(c2ccccc2F)CC1	.	i	.	.	i	.
COc1ccc(CNCC(O)(c2ccccc2)c2ccc(F)cc2)cc1 (stereo not drawn)	15.1%	i	?	?	i	-26.6%
CN(CCc1ccccc1)C(CCc1ccccc1)C(=O)Nc1ccc2c(c1)OCCO2 (stereo not drawn)	.	?	.	-17.5%	i	-14.2%
O=C(COc1ccccc1Cl)NCc1ccco1	1.6%	i	-2.8%	4.9%	i	7.6%
Cc1c(O)ccc2c(CN3CCN(C/C=C/c4ccccc4)CC3)cc(=O)oc12	-1.9%	?	22.3%	?	?	?
O=C(c1ccc2c(=O)n(-c3ccccc3)c(=S)[nH]c2c1)N1CCCCC1	?	?	-2.8%	-27.1%	7.31µM*	-27.3%
CCc1c(C)nc2ncnn2c1Nc1ccc(C)cc1	10.5%	i	-6.5%	7.5%	i	13.0%
CCc1cc(-c2nnn(CCC3COCCO3)c2CC)cc(CC)c1-c1cn(Cc2ccc3ccccc3c2)nn1 (stereo not drawn)	.	5.8µM*	.	-21.0%	?	-1.3%
Cc1[nH]nc(-c2ccc(OCc3cnn(-c4ccccc4)c3)cc2O)c1Oc1ccc(F)cc1	?	i	12.5%	?	?	?
CCCCCCCN(C(=O)CCl)c1ccccc1C	0.3%	i	7.31µM*	?	i	-10.7%
COc1ccc(-c2cnc(C)o2)cc1S(=O)(=O)Nc1c(C)cc(C)cc1C	.	i	.	.	i	.
CCc1cc2cc(C)ccc2nc1SCC(=O)Nc1cc(C)on1	14.1%	9.2µM*	-3.5%	-21.5%	i	-1.0%
CCOc1ccccc1C(=O)N[C@H](C(=O)OCc1cc([N+](=O)[O-])cc2c1OCOC2)C(C)C	19.0%	5.8µM*	22.3%	?	i	-2.3%
CC(C)(C)c1ccc(CN2N=C(/C=C/c3ccccc3)CCC2=O)cc1	20.6µM*	i	?	?	i	?
COc1ccc(NC(=O)c2cc(-c3cc(F)ccc3OC)n[nH]2)cn1	.	i	.	-14.2%	i	-11.0%
Cc1cc(C)cc(Nc2ncnc3nc[nH]c23)c1	10.5%	i	-5.3%	-13.7%	i	8.1%
COc1ccc(C(C)(O)c2nc(-c3cccc(O)c3)cs2)cc1 (stereo not drawn)	.	i	.	8.2µM*	?	?

Source: PubChem (National Center for Advancing Translational Sciences (NCATS))
